D1 potentiator – enhances dopamine response at the human D1 receptor | HEK293 TREx D1 cells, calcium flux, dopamine EC20 potentiation | potentiation, % at 10 µM | hit rate 0.036% among 360,000 | AID 504651; in the data active means potentiation above about 30%; further: 0% is about no effect
Target sequence (P21728 whole entry, looked up): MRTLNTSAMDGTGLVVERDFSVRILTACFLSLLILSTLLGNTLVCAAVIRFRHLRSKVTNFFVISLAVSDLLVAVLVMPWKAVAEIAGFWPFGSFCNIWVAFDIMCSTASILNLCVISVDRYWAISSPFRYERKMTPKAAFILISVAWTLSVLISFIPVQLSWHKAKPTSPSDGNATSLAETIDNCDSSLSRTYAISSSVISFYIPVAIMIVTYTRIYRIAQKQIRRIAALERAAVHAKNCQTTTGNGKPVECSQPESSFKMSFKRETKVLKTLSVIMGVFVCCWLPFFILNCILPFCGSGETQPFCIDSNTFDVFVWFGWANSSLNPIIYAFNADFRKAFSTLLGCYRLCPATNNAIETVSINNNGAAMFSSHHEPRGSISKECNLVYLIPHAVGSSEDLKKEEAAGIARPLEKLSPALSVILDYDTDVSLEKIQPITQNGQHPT
D1 agonist – agonists of human D1 dopamine receptor; AID 504660; P21728; HEK293 T-REx D1 cells, calcium flux, agonist mode; hit rate 1% among 360,000; activation, % at 2 µM; in the data active means activation above about 30%; further: 0% is about no effect
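Agonism was scored from calcium flux recorded over 180 s (1 read/s) after pintool compound addition, following a 10-cycle baseline. Cells were inducible force-coupled HEK293 TREx D1, plated overnight at 30 C and loaded with no-wash calcium dye.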
DRD3 antagonist – D3 dopamine receptor (human) antagonism; D3R cells, DiscoveRx beta-arrestin luminescence, antagonist mode; stronger effect = lower value; max response, negative = inhibition, %; hit rate 2.5% among 360,000; AID 652054; in the data active means max response below about -50%; inconclusive means no clear call, values can overlap the other calls; further: on the % scale 0 is the no-effect control and ±100 the full control effect
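Cells plated overnight at 1500 cells/well, then exposed to library compounds with dopamine controls for 90 minutes at 37 degrees C. DiscoveRx reagent added for 30–60 minutes at room temperature; luminescence read, quantitative HTS format.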
D1 antagonist – human D1 dopamine receptor antagonism. P21728. HEK293 TREx D1 cells, calcium flux, dopamine EC80; stronger effect = lower value. activity change, negative = inhibition, % at 10 µM. hit rate 3.2% among 360,000. AID 504652; in the data active means activity change below about -30%; further: on the % scale 0 is the no-effect control and ±100 the full control effect
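Antagonism measured as reduced calcium response to an EC80 dopamine addition following 180 s compound pre-read; cells were inducible HEK293 Trex D1 plated overnight at 30 C, read kinetically at 1 cycle/sec.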
D3 ag – activates the human D3 dopamine receptor | D3R DiscoveRx beta-arrestin cells, luminescence, 90 min | hit rate 0.58% among 410,000 | P35462 | AID 652048 | max activation, %; in the data active means max activation above about 30%; further: 0% is about no effect
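Cells at 1500/well, incubated overnight, then treated with pinned compounds (dopamine as control) for 90 min at 37 degrees C. DiscoveRx reagent added for 30 - 60 minutes at room temperature; luminescence read.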
Numbers without * were called inactive. Compounds with a hit are over-represented: about 6.1% of the library has one in this group of screens.

COc1ccccc1/C=C/C(=O)c1ccccc1 was read as D1 potentiator -6, D1 agonist 1, DRD3 antagonist 13, D1 antagonist 3 and D3 ag 0.
NC(=O)Nc1ccc(Oc2ncc(C(F)(F)F)cc2Cl)cc1 was read as D1 potentiator -5, D1 agonist 2, DRD3 antagonist 3, D1 antagonist -26 and D3 ag 2.
`COc1ccc(N2CCN(C(CNC(=O)c3ccc(C)cc3)c3ccc4c(c3)OCO4)CC2)cc1` (centres undefined) gave D1 potentiator -5, D1 agonist 1, D1 antagonist -22 and D3 ag -29.
`CC(C)N1CCC1(C)C(=O)Nc1cccc2ccccc12` (centres undefined) gave DRD3 antagonist 6 and D3 ag 8.
Screening CC(C)(C)N(Cc1ccccc1)C(=O)COC(=O)CNS(=O)(=O)c1ccc2ccccc2c1 returned D1 potentiator -2, D1 agonist 4, DRD3 antagonist -8, D1 antagonist -10 and D3 ag -15.
For CNC(=S)NC1CC2CCC(C1)N2Cc1ccccc1 (centres undefined) the results were D1 potentiator -10, D1 agonist 1, DRD3 antagonist -81*, D1 antagonist -4 and D3 ag -35.
`O=C(COC(=O)c1ncc(Cl)c(Cl)c1Cl)NC1CCCCCC1` gave D1 potentiator -2, D1 agonist 1, DRD3 antagonist 21, D1 antagonist -44* and D3 ag 0.
Screening COC[C@H]1CCCN1[C@@H]1CS(=O)(=O)N[C@H]1COCc1ccccc1 returned DRD3 antagonist -9 and D3 ag -4.
COc1ccc(OC)c(NC2=NC3(CCCC3)N=C(N)N2)c1 was read as D1 potentiator -23, D1 agonist 6, DRD3 antagonist -58*, D1 antagonist -57* and D3 ag -5.
`Cn1c(=O)n(Cc2ccc(F)cc2)c(=O)c2c1nc1n2CCCN1C1CCCCC1` gave D1 potentiator -1, D1 agonist 0, DRD3 antagonist -99*, D1 antagonist 2 and D3 ag 1.
For Cc1cc(N(CCO)CCO)ccc1N=Nc1cc(F)ccc1F the results were D1 potentiator -5, D1 agonist -1, DRD3 antagonist -74*, D1 antagonist -28 and D3 ag -8.
Screening CCc1cccc(OCCCCN(CC)CC)c1 returned D1 potentiator 0, D1 agonist 4, DRD3 antagonist -73*, D1 antagonist 7 and D3 ag -25.
O=C(CN1CCCN(S(=O)(=O)c2ccc(F)cc2)CC1)Nc1cccc(F)c1 was read as D1 potentiator -12, D1 agonist 2, DRD3 antagonist -7, D1 antagonist -2 and D3 ag -7.
N#Cc1ccccc1NC(=O)C(=O)NCC(c1cccnc1)N1CCN(c2ccccc2)CC1 (centres undefined) was read as D1 potentiator -3, D1 agonist 9, D1 antagonist -20 and D3 ag -15.
`CCCn1c(SCC(=O)O)nc2ccccc21` gave D1 potentiator 1, D1 agonist 2, DRD3 antagonist -21, D1 antagonist -88* and D3 ag -3.
CN1CCN(CCCNC(=O)c2cc3c(=O)n(C)c4ccccc4c3s2)CC1 was read as D1 potentiator -6, D1 agonist 0, DRD3 antagonist 19, D1 antagonist -4 and D3 ag 3.
Cc1cccc([C@@H](NC(=O)OC(C)(C)C)C(=O)OC(C)(C)C)c1 was read as D1 potentiator 5, D1 agonist -5, DRD3 antagonist 8 and D3 ag 4.
`O=[S+]([O-])(c1ccc2c(c1)OCCO2)N1CCN([S+](=O)([O-])c2ccccc2Br)CC1` gave D1 potentiator 10, D1 agonist 3 and D1 antagonist -4.
`COc1ccccc1NC(=O)COC(=O)c1ccc(N2CCCC2=O)cc1` gave D1 potentiator 0, D1 agonist 4, DRD3 antagonist -12, D1 antagonist -31* and D3 ag 1.
Cc1ccc(CSc2nc3ccc(NC(=O)COc4ccccc4)cc3s2)cc1 was read as D1 potentiator 2, D1 agonist 3, D1 antagonist 16 and D3 ag 6.

Source: PubChem (National Center for Advancing Translational Sciences (NCATS))
